Inconclusive results are not listed. Active and inactive are the calls of the source. Calls follow the shape of the dose curve; as a rule, active = well fitted inhibition curve with a large enough effect; inconclusive = small, poorly fitted or top-dose-only effect; inactive = no such curve, though single readings can be large or run the other way.
Each molecule was assayed against Luciferin 4-monooxygenase (Photinus pyralis) (UniProt P08659) (assay: FLuc inhibitory activity for the follow-up compounds in a biochemical assay with an in-house formulation of detection reagent). Settings: purified FLuc, luminescence; series mostly up to 25.6 µM.
Luciferin 4-monooxygenase (Photinus pyralis), sequence (P08659 whole entry, looked up): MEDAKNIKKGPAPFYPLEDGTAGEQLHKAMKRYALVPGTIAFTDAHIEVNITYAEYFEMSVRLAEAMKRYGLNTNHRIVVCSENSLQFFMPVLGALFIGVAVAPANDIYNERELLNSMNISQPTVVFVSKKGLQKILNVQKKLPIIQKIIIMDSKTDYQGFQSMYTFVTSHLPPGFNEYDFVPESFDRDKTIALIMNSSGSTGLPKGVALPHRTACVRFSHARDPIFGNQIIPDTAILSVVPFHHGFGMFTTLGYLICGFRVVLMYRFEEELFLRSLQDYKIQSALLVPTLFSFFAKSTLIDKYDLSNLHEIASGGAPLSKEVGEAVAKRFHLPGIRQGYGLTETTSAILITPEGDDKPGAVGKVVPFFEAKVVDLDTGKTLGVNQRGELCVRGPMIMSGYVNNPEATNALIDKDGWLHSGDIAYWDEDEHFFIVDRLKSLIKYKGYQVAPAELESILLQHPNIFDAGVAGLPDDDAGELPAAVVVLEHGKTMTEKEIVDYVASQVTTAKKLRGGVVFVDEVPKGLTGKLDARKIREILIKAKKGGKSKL
Description: NCGC Assay Overview: Firefly (Photinus pyralis) luciferase is one of the most commonly used transcriptional reporters. It is considered one of the more dynamically responsive reporters - that is, responsive to changes in reporter transcription - as it requires no post-translational modifications and is enzymatically active directly after protein synthesis (Wood, 1998). With no endogenous expression in mammalian cells and without the requirement of external excitation, it offers very little background signal, thus generally providing excellent signal to background for most assays. Previous profiling work to determine the prevalence of compounds that affect FLuc enzymatic activity (PubChem AID 411) identified that ~3% of the MLSMR library (then at ~72K) inhibited FLuc (Auld et al., 2008). […] Of the compounds identified in this profile that inhibited FLuc, 151 compounds were selected for further analysis, in an effort to better understand their mode of inhibiting FLuc. The assay described here was to determine the activity of the compounds in a FLuc assay that used an in-house formulation of detection reagent.
NCGC Assay Protocol Summary: Reagents: 300mM Tris-HCl, 300mM Trizma base, 300mM MgCl, 1% Triton-X100, 5mM DTT, 500uM Coenzyme A trilithium salt (Sigma #C3019),450uM ATP (Sigma #A7699), 1mM D-luciferin sodium salt monohydrate (Biosynth #L8240); 10nM P. pyralis luciferase (Sigma #L9506) Control compounds used were two known firefly luciferase inhibitors (3-(5-(3-chlorophenyl)-1,2,4-oxadiazol-3-yl)benzoic acid and 5-(2-fluorophenyl)-3-phenyl-1,2,4-oxadiazole), and DMSO. Assay Summary: Six microliters of buffer containing firefly luciferase (final concentrations: 50mM Tris acetate, 10nM P. pyralis luciferase) are dispensed into each well of a Greiner white, solid-bottom 1536-well format plate using a flying reagent dispenser (FRD). These assay plates were then treated with 23nL of compound or DMSO using a Kalypsys pin tool, which allows for delivery of a 12-point intraplate titration of each compound to the assay plate (quantitative HTS), with final compound concentrations ranging from approximately ~25uM to 0.1nM. Three microliters of 3X in-house detection reagent was then delivered by FRD to each well (final concentrations in assay: 300mM Tris-HCl, 300mM Trizma base, 300mM MgCl, 1% Triton-X100, 5mM DTT, 500uM Coenzyme A trilithium salt, 450uM ATP, 1mM D-luciferin sodium salt monohydrate). Luciferase activity was then measured using a ViewLux CCD imager (PerkinElmer), with an average exposure time of 2-30 seconds (2X binning, medium/high gain).

Potency, inactive:
CC(=O)Nc1cccc(-c2nc3ccccc3s2)c1C
Cc1cccc(C(=O)Nc2ccc(-c3nc4ccccc4s3)cc2Cl)c1
O=C(Nc1ccccc1C(=O)O)c1cccc(S(=O)(=O)Nc2ccc(Br)cc2)c1
O=C(Nc1cccc(-c2nc3ccccc3s2)c1)c1cc(-n2cnnc2)ccc1Cl
O=C(Nc1ccccc1C(=O)Nc1ccccc1C(=O)O)c1ccccc1
O=C(Nc1ccccc1C(=O)O)c1cc(S(=O)(=O)Nc2cccc(F)c2)ccc1Cl
Nc1ccccc1C(=O)Nc1cccc(C(=O)O)c1
O=C(O)c1cccc(NC(=O)c2cccc(S(=O)(=O)N3CCc4ccccc43)c2)c1
Cc1ccc(C(=O)Nc2cccc(C(=O)O)c2)cc1S(=O)(=O)N1CCCCC1
O=C(Nc1ccccc1C(=O)O)c1cccc(NC(=O)c2ccccc2Cl)c1
CN(C)S(=O)(=O)c1ccc(C(=O)Nc2cccc(C(=O)O)c2)cc1
COc1ccc2nc(NC(=O)c3cccc(S(=O)(=O)N4CCOCC4)c3)sc2c1
CCc1noc(C)c1C(=O)Nc1nc2ccc(OC)cc2s1
O=C(O)c1ccc(NC(=O)c2cc(S(=O)(=O)N3CCCCC3)c(Cl)cc2Cl)cc1
O=C(Nc1ccccc1C(=O)O)c1ccc(NC(=O)C2CCCCC2)cc1
COc1cc(OC)cc(-c2nc3ccccc3s2)c1
COc1ccc2nc(NC(=O)c3nc(S(=O)(=O)Cc4ccc(C)cc4)ncc3Cl)sc2c1
Cc1ccc(NS(=O)(=O)c2ccc(Cl)c(C(=O)Nc3cccc(C(=O)O)c3)c2)cc1
CCOC(=O)N1CCN(CC(=O)Nc2nc3ccc(OC)cc3s2)CC1
COc1ccc2nc(NC(=O)Cc3cccs3)sc2c1
Cc1c(NC(=O)c2cccs2)cccc1-c1nc2ccccc2s1
O=C(Nc1ccccc1C(=O)O)c1cc(S(=O)(=O)Nc2ccccc2)ccc1Cl
COc1ccc(-c2cccc(C(=O)Nc3cccc(C(=O)O)c3)c2)cc1
Cc1c(NC(=O)c2cc(-n3cnnc3)ccc2Cl)cccc1-c1nc2ccccc2s1
COc1ccc2nc(NC(=O)c3cccs3)sc2c1

Potency, active:
COc1ccc(C(=O)Nc2ccccc2C(=O)N/N=C/c2ccc(O)c(OC)c2)cc1 0.011 µM
CCOc1ccc2nc(NC(=O)c3ccccn3)sc2c1 3.9 µM
Cc1ccc(C(=O)Nc2cccc(C(=O)O)c2)cc1 13.8 µM
c1ccc2sc(-c3ccc4c(c3)OCO4)nc2c1 4.91 µM
C/C(=N\NC(=O)c1ccccc1NC(=O)c1ccc(Cl)cc1)c1ccncc1 1.1 µM
CN=c1scc(-c2ccccc2F)n1/N=C/c1ccc[nH]1 0.123 µM
COc1ccc2nc(NC(=O)c3cnccn3)sc2c1 4.38 µM
Nc1ccc2nc(-c3ccc(O)cc3)sc2c1 6.19 µM
COc1ccc2nc(NC(=O)c3ccc([N+](=O)[O-])o3)sc2c1 9.8 µM
Nc1ccc2nc(-c3ccccc3)sc2c1 2.19 µM
CCOc1ccc2nc(NC(=O)c3ccoc3C)sc2c1 4.91 µM
Cc1ccc(C(=O)O/N=C(\N)c2ccccn2)c(Cl)c1 0.0619 µM
Cc1ccc2nc(-c3ccc(NC(=O)CN4CCN(C(=O)c5ccco5)CC4)cc3)sc2c1 2.46 µM
O=C(Nc1ccccc1C(=O)O)c1ccc(NC(=O)C2CC2)cc1 7.79 µM
CCOc1ccc(C(=O)Nc2ccccc2C(=O)O)cc1 6.94 µM

— PubChem BioAssay AID602475 (National Center for Advancing Translational Sciences (NCATS), 2012)
